This is an account of results in ChEMBL document CHEMBL4513216, “Probing the Open Global Health Chemical Diversity Library for Multistage-Active Starting Points for Next-Generation Antimalarials” (ACS Infect Dis, 2020).

In all, about 65,000 compounds went through this assay and about 2,100 (3.2%) showed an effect of 50% or more. The median lay at about -52%. Many of the other results were omitted from the sample, so strong results are more common in it than they were.

This test concerns Plasmodium falciparum. The test can be described thus: Screen against P. falciparum Asexual Blood Stage (ABS), at 5uM. In kind it is functional, Dd2. As to conditions: tested at 5 uM.
For the compound `CCc1[nH]c2c(CNc3nccc(N)n3)cc(F)cc2c1C`, the INHIBITION is on record as 85.6%. `O=C(NCC(F)(F)F)C1=NOC2(CCCNC2)C1` (stereo not drawn): the INHIBITION is -61.4%.

As to `CCN(CC)Cc1ccccc1NC(=O)N(C)Cc1ccccc1O`, the INHIBITION is on record as 85%. With `Cn1cc(C(=O)N2CC[C@@H]3[C@@H]2CCN3Cc2ccncc2)cn1` the figure was -137%; with `CC(C)C(NC(=O)c1ccccc1F)C(=O)N1CCC2(CC1)OCCO2` (stereo not drawn), -65.9%; with `NC1(c2nc(C(F)(F)F)cc(=O)[nH]2)CCCCC1`, 4.74%. In the case of `Cc1cc(C)nc(Nc2ccc(C3CCCCN3)cn2)n1` (stereo not drawn), the INHIBITION is given as -64.1%. Then `Cc1ccc(N2CCO[C@H]3CN(CC4CC4)C[C@H]32)nn1`, with -15.6%; and `Cc1ccccc1CC(C)NC(=O)Nc1cnn(CC(N)=O)c1` (stereo not drawn), with -23.3%. Consider `Cc1nc(CC(=O)N2CCN(Cc3ccc(C#N)cc3)CC2)cs1`, for which the INHIBITION worked out at -11.175%. With `CC(C)N1CCO[C@H]2CN(C(=O)c3ccccn3)C[C@H]21` the figure was -46.1%; with `Cc1ccc(N2CC[C@@H]3[C@@H]2CCN3Cc2ccsc2)nn1`, -103%; with `CO[C@H]1CCN(C2CCC2)[C@@H]2CN(Cc3ccncc3)C[C@H]12`, -41.2%. With `O=C(NCCN1CCCCC1)C(c1ccccc1)N1CCCC1` (stereo not drawn) the figure was 80%; with `O=C([C@H]1CN(Cc2ccncc2)C[C@H]2OCC[C@@H]12)N1CCCCO1`, -89.5%. Then `Cc1ccccc1CC(C)NCc1c(C)nn(C)c1N1CCOCC1` (stereo not drawn), with 65.8%; and `O=C1NCc2ccccc2CC12CCN(Cc1ccncc1Cl)C2` (stereo not drawn), with -32%; and `CS(=O)(=O)N1CCO[C@@H]2CN(Cc3ccncc3)C[C@@H]2C1`, with -25.9%.

For `CC(Cn1ccnc1)NCc1cc(Br)c2c(c1)OCO2` (stereo not drawn), the INHIBITION was 6.16%. With `Cc1ccc(CC(=O)N2CCN(C(C)c3ccccc3F)CC2)cn1` (stereo not drawn) the figure was -146%. With `N[C@H]1CN(CCCOc2ccccc2)C[C@@H]1C1CC1` the figure was 86.8%; with `CC(C)C(=O)N1C[C@H]2CCCN[C@H]2C1`, 28.1%. Then `CCOCCCn1c(NC(=O)c2cc(C)on2)nc2ccccc21`, with 71.5%; and `CCS(=O)(=O)N1CCOC2(CCCN(Cc3ccccn3)C2)C1` (stereo not drawn), with -69.2%; and `CCc1cc(CN2C[C@@H]3CC[C@H]2CN(C2Cc4ccccc4C2)C3)on1`, with 88.2%. Turning to `CCc1noc(C(C)N2CCN(CC)CC2)n1` (stereo not drawn), the INHIBITION was -70%. On to `CCN1C[C@H]2[C@@H](C1)N(S(=O)(=O)c1cccnc1)CC[C@H]2OC`, for which the INHIBITION is reported as -40.3%. With `Cc1ccc(CC(=O)N2CCCN(Cc3nccn3C)CC2)cn1` the figure was -72.4%.
